From the supplement of paper PMC13380429
Structures can show the parent of a compound that is named as a salt. Unmarked numbers belong to inactive results.

Each compound was assayed on Vero E6 infected with SARS-CoV-2 (assay: SARS-CoV-2 infection rate relative to infected DMSO; higher = more infection, active = 60 or less). Conditions: 24 h.

Row | SMILES | SARS-CoV-2 infection rate [%]
1 | CN(C)CCCSC(=N)N [dimaprit] (10 µM) | 94.5
2 | CC(N)CCCC(C)(C)O (stereo unspecified) [heptaminol] (10 µM) | 111
3 | COC(=O)[C@H](Cc1ccccc1)NC(=O)[C@@H](N)CC(=O)O [aspartame] (10 µM) | 106
4 | Cc1ccc(C)c(OCCCC(C)(C)C(=O)O)c1 [gemfibrozil] (10 µM) | 98.5
5 | C[C@H](/C=C/[C@H](C)C(C)(C)O)[C@H]1CC[C@H]2/C(=C/C=C3C[C@@H](O)C[C@H](O)C3)CCC[C@]12C [paricalcitol] (10 µM) | 104
6 | CCC(=O)NCC[C@@H]1CCc2ccc3c(c21)CCO3 [ramelteon] (10 µM) | 114
7 | Cc1ccccc1N(C)C(=O)c1ccc([S+]([O-])c2nccs2)c([N+](=O)[O-])c1 (stereo unspecified) (0.833333 µM) | 81
8 | CCS(=O)(=O)CCn1c([N+](=O)[O-])cnc1C [tinidazole] (10 µM) | 108
9 | Cc1nc(N)sc1CCN [amthamine] (10 µM) | 92.5
10 | CN1CC[C@H](c2c(O)cc(O)c3c(=O)cc(-c4ccccc4Cl)oc23)[C@H](O)C1 [alvocidib] (10 µM) | 108
11 | CN[C@@H]1[C@H](O[C@H]2[C@H](O[C@H]3[C@H](O)[C@@H](O)[C@H](N=C(N)N)[C@@H](O)[C@@H]3N=C(N)N)O[C@@H](C)[C@]2(O)C=O)O[C@@H](CO)[C@H](O)[C@H]1O [STREPTOMYCIN SULFATE [5mM; 10% aq DMSO + 5mM ethanolamine]] (10 µM) | 104
